This note sets out measurements from the supplement of paper PMC11001985.

A number with no mark means an inactive call.

Chain of UniProt P17301 (P17301 whole entry): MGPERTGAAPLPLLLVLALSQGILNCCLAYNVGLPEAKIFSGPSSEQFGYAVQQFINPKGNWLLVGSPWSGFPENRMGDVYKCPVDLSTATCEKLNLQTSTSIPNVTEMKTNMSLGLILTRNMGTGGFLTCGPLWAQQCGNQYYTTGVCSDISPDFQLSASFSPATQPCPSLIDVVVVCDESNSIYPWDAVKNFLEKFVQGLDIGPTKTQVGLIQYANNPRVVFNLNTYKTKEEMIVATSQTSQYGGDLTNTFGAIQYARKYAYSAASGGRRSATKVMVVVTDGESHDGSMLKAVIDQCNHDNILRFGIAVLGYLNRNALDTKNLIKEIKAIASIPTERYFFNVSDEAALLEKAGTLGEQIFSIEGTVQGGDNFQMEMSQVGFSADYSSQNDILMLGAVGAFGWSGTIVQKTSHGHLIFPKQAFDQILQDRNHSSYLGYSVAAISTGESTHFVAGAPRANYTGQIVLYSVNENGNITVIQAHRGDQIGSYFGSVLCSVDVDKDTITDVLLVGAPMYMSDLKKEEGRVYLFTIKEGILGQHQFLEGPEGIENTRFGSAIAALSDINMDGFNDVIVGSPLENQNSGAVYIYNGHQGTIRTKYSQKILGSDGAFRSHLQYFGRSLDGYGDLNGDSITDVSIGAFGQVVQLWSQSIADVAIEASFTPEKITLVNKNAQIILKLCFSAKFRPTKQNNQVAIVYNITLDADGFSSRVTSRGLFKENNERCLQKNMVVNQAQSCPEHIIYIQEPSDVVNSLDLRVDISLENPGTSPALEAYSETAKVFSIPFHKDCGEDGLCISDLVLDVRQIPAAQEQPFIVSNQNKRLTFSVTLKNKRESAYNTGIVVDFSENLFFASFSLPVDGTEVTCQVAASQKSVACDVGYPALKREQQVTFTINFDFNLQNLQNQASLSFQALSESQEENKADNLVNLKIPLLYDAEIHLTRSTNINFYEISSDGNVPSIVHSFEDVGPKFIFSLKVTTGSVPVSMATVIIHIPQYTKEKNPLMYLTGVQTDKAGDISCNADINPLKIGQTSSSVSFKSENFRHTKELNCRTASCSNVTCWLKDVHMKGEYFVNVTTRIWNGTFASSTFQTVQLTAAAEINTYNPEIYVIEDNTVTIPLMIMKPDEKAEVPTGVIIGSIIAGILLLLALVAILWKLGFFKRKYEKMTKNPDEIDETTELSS
Chain of UniProt Q9H8H3 (Q9H8H3 whole entry): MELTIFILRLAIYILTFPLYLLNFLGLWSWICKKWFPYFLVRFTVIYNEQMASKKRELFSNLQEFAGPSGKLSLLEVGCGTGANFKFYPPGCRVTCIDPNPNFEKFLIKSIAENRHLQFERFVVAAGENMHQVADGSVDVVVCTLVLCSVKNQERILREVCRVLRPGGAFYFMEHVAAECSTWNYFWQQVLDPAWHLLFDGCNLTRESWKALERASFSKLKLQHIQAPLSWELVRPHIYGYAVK
Chain of UniProt O43707 (O43707 whole entry): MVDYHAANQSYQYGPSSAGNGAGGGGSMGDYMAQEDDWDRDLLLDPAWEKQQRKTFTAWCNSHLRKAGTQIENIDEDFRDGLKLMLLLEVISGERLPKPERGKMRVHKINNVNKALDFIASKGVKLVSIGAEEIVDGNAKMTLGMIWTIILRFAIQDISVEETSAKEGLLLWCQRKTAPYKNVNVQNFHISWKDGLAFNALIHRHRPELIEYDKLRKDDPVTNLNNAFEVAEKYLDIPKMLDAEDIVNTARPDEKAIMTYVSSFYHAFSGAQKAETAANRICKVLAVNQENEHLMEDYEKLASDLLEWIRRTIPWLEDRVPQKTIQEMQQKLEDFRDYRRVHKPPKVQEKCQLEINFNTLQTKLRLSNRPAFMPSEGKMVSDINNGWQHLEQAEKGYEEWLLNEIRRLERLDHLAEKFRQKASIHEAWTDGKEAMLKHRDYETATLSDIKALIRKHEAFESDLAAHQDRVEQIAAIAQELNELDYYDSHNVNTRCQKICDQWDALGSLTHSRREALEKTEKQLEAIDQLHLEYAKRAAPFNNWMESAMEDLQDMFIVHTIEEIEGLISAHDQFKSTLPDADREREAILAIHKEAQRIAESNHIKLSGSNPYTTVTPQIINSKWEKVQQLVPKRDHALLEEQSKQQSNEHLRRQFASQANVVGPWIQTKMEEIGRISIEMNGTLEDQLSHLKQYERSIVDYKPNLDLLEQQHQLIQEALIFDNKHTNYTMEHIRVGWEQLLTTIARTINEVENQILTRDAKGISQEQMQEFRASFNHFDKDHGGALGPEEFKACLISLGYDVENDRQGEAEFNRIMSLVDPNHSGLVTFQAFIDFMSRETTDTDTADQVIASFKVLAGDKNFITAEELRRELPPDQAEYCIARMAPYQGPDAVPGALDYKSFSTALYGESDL
Chain of UniProt Q10471 (Q10471 whole entry): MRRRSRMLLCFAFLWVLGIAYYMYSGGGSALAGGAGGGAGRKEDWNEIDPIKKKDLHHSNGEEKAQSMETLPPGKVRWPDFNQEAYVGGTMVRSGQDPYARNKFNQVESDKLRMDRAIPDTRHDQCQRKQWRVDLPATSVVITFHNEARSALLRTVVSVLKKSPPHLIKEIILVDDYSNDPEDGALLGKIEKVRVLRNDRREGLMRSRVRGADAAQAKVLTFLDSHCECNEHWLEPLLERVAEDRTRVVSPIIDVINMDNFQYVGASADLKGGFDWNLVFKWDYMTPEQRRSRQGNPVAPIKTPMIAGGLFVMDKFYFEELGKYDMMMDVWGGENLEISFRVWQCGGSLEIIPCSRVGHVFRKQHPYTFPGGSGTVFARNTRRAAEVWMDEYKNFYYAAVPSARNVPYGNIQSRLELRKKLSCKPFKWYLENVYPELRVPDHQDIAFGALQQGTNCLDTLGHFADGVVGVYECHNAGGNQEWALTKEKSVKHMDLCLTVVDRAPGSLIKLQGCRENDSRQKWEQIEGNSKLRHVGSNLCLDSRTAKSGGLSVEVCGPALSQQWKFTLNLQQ
Chain of UniProt Q9UJS0 (Q9UJS0 whole entry): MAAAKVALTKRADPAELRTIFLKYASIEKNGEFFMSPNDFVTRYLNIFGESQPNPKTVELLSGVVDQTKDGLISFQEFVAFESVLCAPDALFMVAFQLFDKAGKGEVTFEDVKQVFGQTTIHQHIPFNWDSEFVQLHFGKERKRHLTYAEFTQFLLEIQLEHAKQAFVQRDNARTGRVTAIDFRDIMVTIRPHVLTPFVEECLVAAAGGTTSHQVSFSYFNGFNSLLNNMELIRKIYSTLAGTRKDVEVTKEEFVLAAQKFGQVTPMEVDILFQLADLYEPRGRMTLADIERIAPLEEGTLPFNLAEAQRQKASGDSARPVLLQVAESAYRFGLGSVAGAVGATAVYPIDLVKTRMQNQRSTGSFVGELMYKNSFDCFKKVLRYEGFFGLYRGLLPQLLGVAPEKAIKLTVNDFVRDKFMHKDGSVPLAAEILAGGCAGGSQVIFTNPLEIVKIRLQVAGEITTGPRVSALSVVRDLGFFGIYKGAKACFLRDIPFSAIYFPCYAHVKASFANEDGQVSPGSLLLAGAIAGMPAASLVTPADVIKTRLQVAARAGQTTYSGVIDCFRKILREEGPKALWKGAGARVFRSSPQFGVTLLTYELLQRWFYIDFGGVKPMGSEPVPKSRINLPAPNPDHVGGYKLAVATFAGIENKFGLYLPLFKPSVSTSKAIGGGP
Chain of UniProt P67809 (P67809 whole entry): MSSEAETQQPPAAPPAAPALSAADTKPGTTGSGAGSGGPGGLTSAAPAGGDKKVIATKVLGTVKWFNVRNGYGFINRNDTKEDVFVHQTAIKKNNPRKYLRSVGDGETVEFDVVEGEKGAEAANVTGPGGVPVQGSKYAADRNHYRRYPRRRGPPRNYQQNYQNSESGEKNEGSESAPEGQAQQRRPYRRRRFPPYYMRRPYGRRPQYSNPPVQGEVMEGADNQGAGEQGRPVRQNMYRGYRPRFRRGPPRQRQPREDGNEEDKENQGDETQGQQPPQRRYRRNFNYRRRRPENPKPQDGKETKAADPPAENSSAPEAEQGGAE
Chain of UniProt Q01974 (Q01974 whole entry): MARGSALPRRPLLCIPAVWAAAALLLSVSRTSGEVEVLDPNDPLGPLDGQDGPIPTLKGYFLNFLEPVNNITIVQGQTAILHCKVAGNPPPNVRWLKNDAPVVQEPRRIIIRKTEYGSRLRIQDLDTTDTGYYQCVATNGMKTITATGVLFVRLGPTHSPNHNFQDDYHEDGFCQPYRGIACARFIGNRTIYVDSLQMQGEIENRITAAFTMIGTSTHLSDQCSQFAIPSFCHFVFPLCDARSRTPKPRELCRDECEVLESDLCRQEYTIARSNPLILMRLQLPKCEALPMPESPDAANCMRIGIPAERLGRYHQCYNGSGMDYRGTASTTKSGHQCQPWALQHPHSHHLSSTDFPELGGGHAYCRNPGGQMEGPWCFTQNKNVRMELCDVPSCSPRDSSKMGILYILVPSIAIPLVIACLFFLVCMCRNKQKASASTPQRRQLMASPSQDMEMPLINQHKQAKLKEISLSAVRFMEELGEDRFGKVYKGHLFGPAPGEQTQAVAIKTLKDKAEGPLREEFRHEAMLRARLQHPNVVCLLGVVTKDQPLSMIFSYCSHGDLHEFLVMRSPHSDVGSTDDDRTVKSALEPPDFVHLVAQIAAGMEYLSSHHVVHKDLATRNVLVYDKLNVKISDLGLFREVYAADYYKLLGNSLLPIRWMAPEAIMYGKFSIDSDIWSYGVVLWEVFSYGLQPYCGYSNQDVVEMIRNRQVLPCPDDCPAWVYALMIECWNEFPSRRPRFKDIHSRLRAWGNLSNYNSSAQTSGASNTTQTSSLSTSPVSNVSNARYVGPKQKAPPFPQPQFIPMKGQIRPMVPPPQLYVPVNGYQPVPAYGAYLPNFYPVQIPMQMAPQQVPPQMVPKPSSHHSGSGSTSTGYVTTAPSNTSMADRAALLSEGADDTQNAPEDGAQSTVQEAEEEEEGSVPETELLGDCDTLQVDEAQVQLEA

Compound in this experiment: C#CCNC(=O)CCSSCCC(=O)NCCc1ccc(C=O)c(C=O)c1
Put plainly: lysine labeling ratio R10:1 (500 µM / 50 µM probe), SILAC-ABPP in living cells; higher = lower intrinsic lysine reactivity toward the probe, active = 2 or less. Conditions: HeLa; probe concentrations 500 vs 50 µM. In outline: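 Living SILAC light and heavy HeLa cells in PBS at room temperature were treated with an alkyne-tagged, disulfide-linked lysine probe at 50 µM or 500 µM, with forward and reverse label swaps. The mixed lysates were clicked to biotin-azide, digested with trypsin, captured on neutravidin, released with DTT, alkylated and run by LC-MS/MS on a TIMS-TOF Pro. R for each lysine is the filtered median high-probe/low-probe MS1 peptide ratio, taken again as the median over forward and reverse replicates. Any value above 20 is set to 20.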
For the target UniProt P16144 (lysine site: K219), the “lysine labeling ratio R10:1” value is 4.33. As for “METTL7A (lysine site: K210) (UniProt Q9H8H3)”, the figure is 1.36 (active); as for “ACTN4 (lysine site: K437) (UniProt O43707)”, 2.2. With “SLC25A13 (lysine site: K408) (UniProt Q9UJS0)”, the “lysine labeling ratio R10:1” value was 2.67. With “GALNT2 (lysine site: K111) (UniProt Q10471)” the figure was 3.04. Take “LRP6 (lysine site: K1053) (UniProt O75581)”: the “lysine labeling ratio R10:1” value is 2.76. Turning to “YBX1 (lysine site: K137) (UniProt P67809)”, the “lysine labeling ratio R10:1” value is 7.5.

As to “SEMA3C (lysine site: K158) (UniProt Q99985)”, the “lysine labeling ratio R10:1” value was 5.63. With “CCT8 (lysine site: K318) (UniProt P50990)”, the “lysine labeling ratio R10:1” value was 2.44. Take “LRP1 (lysine site: K3803) (UniProt Q07954)”: the “lysine labeling ratio R10:1” value was 3.09.

MSN (lysine site: K64) (UniProt P26038): the “lysine labeling ratio R10:1” value was 1.22 (active). With “RPS3A (lysine site: K63) (UniProt P61247)” the figure was 1.79 (active); with “CCT5 (lysine site: K399) (UniProt P48643)”, 2.73. With “FRAS1 (lysine site: K2521) (UniProt Q86XX4)” the figure was 2.03.

For “ITGA2 (lysine site: K261) (UniProt P17301)”, the “lysine labeling ratio R10:1” value is 1.26 (active). As for “CELSR2 (lysine site: K2300) (UniProt Q9HCU4)”, the figure is 1.18 (active); as for “ROR2 (lysine site: K97) (UniProt Q01974)”, 6.68; as for UniProt Q15149 (lysine site: K1175), 1.67 (active). As for “PDIA4 (lysine site: K245) (UniProt P13667)”, the figure is 1.07 (active); as for “FLNB (lysine site: K2470) (UniProt O75369)”, 1.78 (active). With “TXLNA (lysine site: K240) (UniProt P40222)” the figure was 1.67 (active). Turning to “IGF2R (lysine site: K808) (UniProt P11717)”, the “lysine labeling ratio R10:1” value was 5.23. As for “LAMC1 (lysine site: K1567) (UniProt P11047)”, the figure is 1.42 (active).
